Experimental findings from PubChem BioAssay (Tox21) are described below.

The nature of experiment [1]: A CellTox Green Cytotoxicity Assay to monitor cytotoxicity in HepG2 cells - 24 hour (AID 1224878). Further: nearly all actives have a fitted effect of over 45% in size. The gist of the method:
(§1)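 Cytotoxicity was tracked as dead-cell DNA fluorescence in HepG2 cells treated with test compounds at 37 C; each time-point value comes from one kinetic series spanning 0, 8, 16, 24, 32 and 40 h.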

The nature of experiment [2]: qHTS RealTime-Glo MT Cell Viability Assay in HEK293 cells - 0 hour (AID 1224880). Further: top concentration of the series differs between compounds; nearly all actives have a fitted effect of over 45% in size. The gist of the method: (§2)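 Kinetic, non-lysing viability readout. Seed HEK293 (600/well) with reagent, incubate 5 h at 37 C/5% CO2, pin 23 nL compound in DMSO, incubate at 37 C, read luminescence at 0, 8, 16, 24, 32, 40 h.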
On the technique in general: Quantitative high-throughput screening tests each substance at several concentrations.

Experiment [3] in a line: A CellTox Green Cytotoxicity Assay to monitor cytotoxicity in HEK293 cells - 32 hour (AID 1224881). Further: nearly all actives have a fitted effect of over 40% in size. The gist of the method:
(§3)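 Real-time, in one plate: 600 HEK293 cells/well with dead-cell DNA dye, pinned compound after 5 h, 37 C incubation over 40 h; viable cells give no appreciable fluorescence.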

Experiment [4] in a line: A CellTox Green Cytotoxicity Assay to monitor cytotoxicity in HepG2 cells - 0 hour (AID 1224882). Further: nearly all actives have a fitted effect of over 35% in size. The gist of the method:
as §1

Experiment [5] can be described thus: A CellTox Green Cytotoxicity Assay to monitor cytotoxicity in HepG2 cells - 32 hour (AID 1224883). Further: nearly all actives have a fitted effect of over 50% in size. Further: potency means the concentration at half of the fitted maximal effect. The gist of the method: as §1
A short description of experiment [6]: A CellTox Green Cytotoxicity Assay to monitor cytotoxicity in HEK293 cells - 8 hour (AID 1224884). Further: nearly all actives have a fitted effect of over 35% in size. The gist of the method: as §3
A short description of experiment [7]: qHTS RealTime-Glo MT Cell Viability Assay in HEK293 cells - 24 hour (AID 1224886). Further: top concentration of the series differs between compounds; nearly all actives have a fitted effect of over 50% in size. The gist of the method:
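Assay medium contained NanoLuc luciferase plus cell-permeant prosubstrate, added with HEK293 cells at 600 cells/well. After 5 h at 37 C/5% CO2 compounds were added; plates stayed at 37 C for 40 h with serial luminescence reads.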

Experiment [8] is described as follows: qHTS RealTime-Glo MT Cell Viability Assay in HEK293 cells - 8 hour (AID 1224887). Further: top concentration of the series differs between compounds; nearly all actives have a fitted effect of over 50% in size. The gist of the method:
as §2

Experiment [9] in a line: A CellTox Green Cytotoxicity Assay to monitor cytotoxicity in HEK293 cells - 16 hour (AID 1224888). Further: nearly all actives have a fitted effect of over 35% in size. The method in brief: as §3
Experiment [10] in a line: qHTS RealTime-Glo MT Cell Viability Assay in HepG2 cells - 0 hour (AID 1224889). Further: nearly all actives have a fitted effect of over 50% in size. The gist of the method:
(§4)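 qHTS, HepG2, 600 cells/well, RealTime-Glo (NanoLuc + prosubstrate) added with cells; 5 h preincubation; DMSO compound addition; 37 C; luminescence at 0/8/16/24/32/40 h.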

Experiment [11] is described as follows: A CellTox Green Cytotoxicity Assay to monitor cytotoxicity in HepG2 cells - 8 hour (AID 1224890). Further: nearly all actives have a fitted effect of over 45% in size. The method in brief:
as §1

A short description of experiment [12]: qHTS assay to identify small molecule antagonists of the estrogen receptor alpha (ER-alpha) signaling pathway using the BG1 cell line in the presence of 0.1 nM 17-beta-estradiol - cell viability counter screen (AID 1259241). Further: nearly all actives have a fitted effect of over 40% in size. The gist of the method: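 Following 5 days in phenol red-free medium with charcoal-stripped serum, VM7Luc4E2 cells received test compounds alongside 0.1 nM 17beta-estradiol (final) at 37C for 22 hr. Live cells were then quantified via protease-substrate fluorescence.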

A short description of experiment [13]: qHTS assay to identify small molecule antagonists of the androgen receptor (AR) signaling pathway using the MDA cell line in the presence of 0.5 nM R1881 - cell viability counter screen (AID 1259242). Further: nearly all actives have a fitted effect of over 45% in size. The gist of the method: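 Cells seeded at 3,000/well and allowed 5 hr at 37C, 0% CO2 before compound transfer and R1881 (0.5 nM final) addition; 16 hr later, live-cell protease fluorescence indicated cytotoxicity.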

For experiment [14], the target named is Androgen receptor (Homo sapiens) (UniProt P10275). The experiment is described as follows: qHTS assay to identify small molecule antagonists of the androgen receptor (AR) signaling pathway using the MDA cell line in the presence of 0.5 nM R1881 (AID 1259243). Further: nearly all actives have a fitted effect of over 50% in size. The method in brief: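 Luminescence from an AR/GR-responsive MMTV-luciferase construct in MDA-kb2 breast carcinoma cells, read 30 min after ONE-Glo, following 16 hr co-treatment with compounds and 0.5 nM R1881.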

Experiment [15] addresses Estrogen receptor (Homo sapiens) (UniProt P03372). The experiment is described as follows: qHTS assay to identify small molecule antagonists of the estrogen receptor alpha (ER-alpha) signaling pathway using the BG1 cell line in the presence of 0.1 nM 17-beta-estradiol (AID 1259244). Further: nearly all actives have a fitted effect of over 50% in size. The method in brief: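 Luciferase signal from VM7Luc4E2 ERE-reporter cells, co-dosed with test compound and 0.1 nM final 17beta-estradiol for 22 h, read with ONE-Glo.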

Experiment [16] can be described thus: qHTS assay to identify small molecule HDAC inhibitors (AID 1259364). Further: potency means the concentration at half of the fitted maximal effect. The gist of the method: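 HCT-116 wt cells, 1,500/well, overnight attach. Compounds (DMSO) 2 h, 37 °C. HDAC-Glo I/II, 30 min RT. Luminescence.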
A short description of experiment [17]: qHTS assay to identify small molecule HDAC inhibitors - cell viability counter screen (AID 1259365). The method in brief:
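HCT-116 wild-type, overnight attachment; 2hr drug exposure, 37C; CellTiter-Glo luminescent ATP readout after 30min RT.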

Experiment [18] can be described thus: qHTS RealTime-Glo MT Cell Viability Assay in HepG2 cells - 16 hour (AID 1224885). Further: nearly all actives have a fitted effect of over 50% in size. The method in brief: as §4
The nature of experiment [19]: qHTS assay to identify small molecule phospholipidosis (PLD) inducers (AID 1259344; active means well fitted curve in the direction sought with a large enough effect; an effect the other way counts as inactive or inconclusive). The gist of the method: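 Cells (HepG2, 900 per well) attach for 4 h, receive LipidTOX Red and compound together, incubate 24 h at 37 C, are fixed 30 min with paraformaldehyde/Hoechst, then imaged at one site per well.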
A short description of experiment [20]: A CellTox Green Cytotoxicity Assay to monitor cytotoxicity in HepG2 cells - 40 hour (AID 1224879). Further: nearly all actives have a fitted effect of over 40% in size. Further: potency means the concentration at half of the fitted maximal effect. The gist of the method:
as §1

A number with no mark means an inactive call. Records with an inconclusive call do not appear. Active and inactive are the calls of the source. Unless noted, the call rests on the fitted dose curve; in most records, active means well fitted curve in the direction sought with a large enough effect in the repeat runs; inconclusive means weak or mixed curves; inactive means no such curve, though single readings can be large; an effect the other way counts as inactive or inconclusive.

Estrogen receptor (Homo sapiens), sequence (P03372 whole entry, looked up): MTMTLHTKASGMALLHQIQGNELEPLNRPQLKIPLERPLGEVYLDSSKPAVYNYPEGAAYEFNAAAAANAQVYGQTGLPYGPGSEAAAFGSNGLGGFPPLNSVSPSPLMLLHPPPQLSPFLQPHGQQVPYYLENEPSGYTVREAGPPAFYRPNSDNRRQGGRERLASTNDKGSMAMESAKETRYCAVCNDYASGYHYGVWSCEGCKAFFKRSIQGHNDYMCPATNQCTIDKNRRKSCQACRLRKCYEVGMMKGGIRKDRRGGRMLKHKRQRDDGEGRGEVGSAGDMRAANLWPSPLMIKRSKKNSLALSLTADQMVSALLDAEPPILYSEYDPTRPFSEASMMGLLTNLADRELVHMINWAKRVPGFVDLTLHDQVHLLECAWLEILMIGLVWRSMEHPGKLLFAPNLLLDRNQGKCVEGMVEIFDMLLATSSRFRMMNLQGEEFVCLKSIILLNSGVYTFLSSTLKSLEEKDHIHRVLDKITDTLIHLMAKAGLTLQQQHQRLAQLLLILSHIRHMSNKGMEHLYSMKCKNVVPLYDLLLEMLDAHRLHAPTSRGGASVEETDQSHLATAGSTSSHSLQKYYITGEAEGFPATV
Androgen receptor (Homo sapiens), sequence (P10275 whole entry, looked up): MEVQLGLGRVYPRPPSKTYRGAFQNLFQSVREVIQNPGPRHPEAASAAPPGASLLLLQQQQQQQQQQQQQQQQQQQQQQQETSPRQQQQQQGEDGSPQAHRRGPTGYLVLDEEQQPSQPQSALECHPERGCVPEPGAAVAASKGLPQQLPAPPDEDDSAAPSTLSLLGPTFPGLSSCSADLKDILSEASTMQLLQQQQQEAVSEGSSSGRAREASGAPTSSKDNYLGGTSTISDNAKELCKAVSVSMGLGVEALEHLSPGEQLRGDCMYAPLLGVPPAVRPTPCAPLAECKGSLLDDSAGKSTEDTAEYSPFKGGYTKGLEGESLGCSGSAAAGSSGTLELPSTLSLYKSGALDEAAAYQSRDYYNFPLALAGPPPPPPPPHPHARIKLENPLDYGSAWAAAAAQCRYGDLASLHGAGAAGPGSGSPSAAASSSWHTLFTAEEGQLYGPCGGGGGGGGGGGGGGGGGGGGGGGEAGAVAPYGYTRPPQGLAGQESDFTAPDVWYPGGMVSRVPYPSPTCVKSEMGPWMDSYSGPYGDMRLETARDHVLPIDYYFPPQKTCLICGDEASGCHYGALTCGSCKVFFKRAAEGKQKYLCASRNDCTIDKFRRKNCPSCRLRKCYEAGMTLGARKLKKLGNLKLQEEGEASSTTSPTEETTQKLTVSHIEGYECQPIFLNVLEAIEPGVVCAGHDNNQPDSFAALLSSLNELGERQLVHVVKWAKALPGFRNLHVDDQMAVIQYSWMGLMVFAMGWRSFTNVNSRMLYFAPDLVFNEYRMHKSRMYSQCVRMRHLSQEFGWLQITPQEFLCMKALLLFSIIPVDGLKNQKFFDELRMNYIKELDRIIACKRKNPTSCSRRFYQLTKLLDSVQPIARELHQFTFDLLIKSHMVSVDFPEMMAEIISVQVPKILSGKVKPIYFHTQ

As for `CC(=O)OC1CCC(C(C)(C)C)CC1` (centres undefined), the Potency entry in experiment [1], in experiment [2], in experiment [3], in experiment [4], in experiment [5] and in experiment [6] was “inactive” each time. The Potency entry in [9], in experiment [10], in experiment [11], in [14] and in experiment [16] was “inactive” in each case. Further, the call in [7], in experiment [8], in [12], in experiment [13], in experiment [15] and in experiment [17] was inactive.

Consider `CCC(C)(C)C`, for which the Potency entry in [1], in [3], in experiment [4], in [5], in [6] and in experiment [9] was “inactive” throughout. Moreover, the Potency result in experiment [10], in experiment [11] and in experiment [16] was “inactive” throughout. In addition, the result in experiment [18], in [7], in experiment [8], in experiment [13], in experiment [15] and in experiment [17] was inactive.

Regarding `CN(C)CCc1c[nH]c2ccc(CS(=O)(=O)N3CCCC3)cc12`, the Potency result in experiment [1], in experiment [2], in experiment [3], in [4], in experiment [5] and in experiment [6] was “inactive” in each case. In addition, the Potency entry in experiment [9], in experiment [10], in experiment [11], in experiment [19] and in [16] was “inactive” throughout. Further, the compound was classed as inactive in experiment [18], in experiment [7], in [8], in experiment [12], in experiment [13] and in experiment [17].

For the compound `CC(CC(=O)Cl)CC(C)(C)C` (centres undefined), the Potency entry in experiment [1], in [2], in [3], in experiment [4], in [5] and in experiment [9] was “inactive” each time. The Potency entry in experiment [10] and in experiment [16] was “inactive” throughout. Also, the call in [18], in [7], in experiment [8], in experiment [12], in experiment [13] and in experiment [15] was inactive. Moreover, in [17], the compound was called inactive.

Consider `NCC1CCC(C(=O)Oc2ccc(CCC(=O)O)cc2)CC1` (centres undefined), for which the Potency result in experiment [20], in experiment [2], in experiment [3], in experiment [4], in experiment [5] and in [6] was “inactive” each time. For the same compound, the Potency entry in [9], in experiment [10], in experiment [11] and in experiment [19] was “inactive” throughout. In addition, the compound was classed as inactive in experiment [18], in experiment [7], in experiment [8], in experiment [12], in experiment [13] and in [17]. In [16], the Potency was 8.41 µM (active).

As for `CCCCOCCCC`, the Potency entry in experiment [1], in experiment [2], in experiment [4], in experiment [5], in experiment [6] and in [10] was “inactive” throughout. Besides, the Potency result in experiment [11] is “inactive”. Also, the compound was called inactive in experiment [18], in experiment [7], in experiment [8], in experiment [12], in experiment [13] and in [15]. The outcome in experiment [17] was inactive.

As for `CCC(C)c1nccnc1OC` (centres undefined), the Potency result in experiment [20], in [2], in experiment [3], in experiment [4], in experiment [5] and in experiment [6] was “inactive” in each case. Also, the Potency entry in experiment [9], in [10], in experiment [11] and in experiment [16] was “inactive” each time. For the same compound, the compound was classed as inactive in [18], in [7], in [8], in experiment [12], in experiment [13] and in experiment [15]. The result in [17] was inactive.

As for `COC(C)(C)CC(C)=O`, the Potency entry in [20], in [2], in experiment [3], in experiment [4], in [5] and in [6] was “inactive” throughout. Moreover, the Potency entry in [9], in experiment [10], in [11] and in experiment [14] was “inactive” throughout. The compound was called inactive in [18], in [7], in experiment [8], in experiment [12] and in experiment [13].

For the compound `CC(C)(C)c1ccc(N)cc1`, the Potency in experiment [20] and in experiment [5] was 61.7 µM (active) in each case. The Potency entry in [2], in experiment [3], in experiment [4], in experiment [6], in experiment [9] and in [10] was “inactive” each time. For the same compound, the Potency result in experiment [11] and in [16] was “inactive” in each case. For the same compound, the compound was called inactive in experiment [18], in experiment [7], in experiment [8], in experiment [12], in experiment [13] and in [15]. Further, the compound was classed as inactive in experiment [17].
